From PubChem BioAssay (Tox21)
The source made the active and inactive calls. Unless noted, the call rests on the fitted dose curve; in most records, active means well fitted curve in the direction sought with a large enough effect in the repeat runs; inconclusive means weak or mixed curves; inactive means no such curve, though single readings can be large; an effect the other way counts as inactive or inconclusive.

How the values were obtained:
[1] = qHTS assay to identify small molecule antagonists of the glucocorticoid receptor (GR) signaling pathway - cell viability counter screen (AID 720693); further: nearly all actives have a fitted effect of over 55% in size
[2] = qHTS assay for identifying genotoxic compounds that show differential cytotoxicity against isogenic chicken DT40 cell lines with known DNA damage response pathways - Rev3 mutant cell line (AID 743014); further: nearly all actives have a fitted effect of over 55% in size; further: potency means the concentration at half of the fitted maximal effect
[3] = qHTS assay for identifying genotoxic compounds that show differential cytotoxicity against isogenic chicken DT40 cell lines with known DNA damage response pathways - Rad54/Ku70 mutant cell line (AID 743015); further: nearly all actives have a fitted effect of over 60% in size; further: potency means the concentration at half of the fitted maximal effect
[4] = qHTS assay to identify small molecule antagonists of the androgen receptor (AR) signaling pathway - cell viability counter screen (AID 743033; further: nearly all actives have a fitted effect of over 45% in size)
[5] = qHTS assay to identify small molecule antagonists of the androgen receptor (AR) signaling pathway using the MDA cell line - cell viability counter screen (AID 743041; further: nearly all actives have a fitted effect of over 45% in size)
How it was run: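 Viability read by CellTiter-Fluor fluorescence in the same wells as the antagonist screen, added after 15.5 h of a 16 h, 37C exposure. Human breast carcinoma MDA-kb2 AR-luc cells, compounds co-dosed with agonist R1881.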

[6] = qHTS assay to identify small molecule antagonists of the thyroid receptor (TR) signaling pathway - cell viability counter screen (AID 743064); further: nearly all actives have a fitted effect of over 50% in size; further: potency means the concentration at half of the fitted maximal effect
How it was run: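 Same-well viability check: GH3.TRE-Luc cells stimulated with 1 nM T3 alongside test compound for 23.5 h, followed by CellTiter-Fluor fluorescence.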

[7] = system: thyroid hormone receptor (rat, GH3 cells); experiment: qHTS assay to identify small molecule agonists of the thyroid receptor (TR) signaling pathway (AID 743066; calls by dose curve)
[8] = molecular target: Estrogen receptor (Homo sapiens) (UniProt P03372); experiment: qHTS assay to identify small molecule antagonists of the estrogen receptor alpha (ER-alpha) signaling pathway (AID 743069; active means well fitted curve in the direction sought with a large enough effect in the signal ratio in the repeat runs, not every such curve was filed as active; inconclusive means weak or mixed curves, or effect the other way; inactive means no such curve, though single readings can be large or run the other way; the % refers to the signal ratio)
How it was run: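 Antagonist mode: compounds in DMSO were co-added with 17beta-estradiol to ER-alpha-bla HEK293 cells (2% charcoal-stripped serum) and left 18 h at 37C. Reporter inhibition was measured as FRET fluorescence after 2 h LiveBLAzer substrate at room temperature.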

[9] = qHTS assay to identify small molecule antagonists of the estrogen receptor alpha (ER-alpha) signaling pathway - cell viability counter screen (AID 743074; calls by dose curve;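 further: HEK293 cells carrying ER-alpha-UAS-bla reporter stimulated with 17beta-estradiol; nearly all actives have a fitted effect of over 45% in size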)
[10] = molecular target: Estrogen receptor (Homo sapiens) (UniProt P03372); experiment: qHTS assay to identify small molecule agonists of the estrogen receptor alpha (ER-alpha) signaling pathway (AID 743075; calls by dose curve;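 further: HEK293 GripTite cells with ER-alpha and UAS-driven beta-lactamase reporter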; further: potency means the concentration at half of the fitted maximal effect)
[11] = molecular target: Estrogen receptor (Homo sapiens) (UniProt P03372); experiment: qHTS assay to identify small molecule agonists of the estrogen receptor alpha (ER-alpha) signaling pathway using the BG1 cell line (AID 743079); further: nearly all actives have a fitted effect of over 20% in size; further: potency means the concentration at half of the fitted maximal effect
[12] = qHTS assay to identify small molecule antagonists of the estrogen receptor alpha (ER-alpha) signaling pathway using the BG1 cell line (AID 743080; calls by dose curve;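 further: BG1 cells stimulated with 17beta-estradiol alongside compound; series mostly up to about 70 µM; nearly all actives have a fitted effect of over 25% in size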)
How it was run: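 After 5 days in phenol-red-free 10% charcoal-stripped FBS medium, BG1-Luc-4E2 cells were seeded, left 24 h at 37 C, co-treated with compounds and 17beta-estradiol for 21.5 h, then assayed for viability and luciferase.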

[13] = qHTS assay to identify small molecule antagonists of the estrogen receptor alpha (ER-alpha) signaling pathway using the BG1 cell line - cell viability counter screen (AID 743081);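 further: compound given together with 17beta-estradiol as the ER stimulus; series mostly up to about 70 µM; nearly all actives have a fitted effect of over 45% in size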
Aromatase (Homo sapiens) = Aromatase (Homo sapiens) (UniProt P11511); experiment: qHTS assay to identify aromatase inhibitors (AID 743083); further: series mostly up to about 70 µM; nearly all actives have a fitted effect of over 55% in size
[14] = qHTS assay to identify small molecule antagonists of the thyroid receptor (TR) signaling pathway (AID 743065); further: nearly all actives have a fitted effect of over 55% in size; further: potency means the concentration at half of the fitted maximal effect
How it was run: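 Antagonism measured as loss of luciferase signal in GH3 cells stably carrying a TRE-luciferase reporter, co-treated with compound and T3 (1 nM final) for 23.5 h at 37 C. Viability was read in the same well by CellTiter-Fluor.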

[15] = molecular target: Androgen receptor (Homo sapiens) (UniProt P10275); experiment: qHTS assay to identify small molecule antagonists of the androgen receptor (AR) signaling pathway (AID 743035; active means well fitted inhibition curve with a large enough effect in the signal ratio in the repeat runs, not every such curve was filed as active; inconclusive means weak or mixed curves, or effect the other way; inactive means no such curve, though single readings can be large or run the other way; the % refers to the signal ratio)
How it was run: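 Antagonist mode: AR-bla HEK293 cells co-treated with test compounds and agonist R1881 for 16 h at 37C, 5% CO2. Beta-lactamase activity read as FRET fluorescence after 2 h room-temperature substrate loading.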

[16] = molecular target: Androgen receptor (Homo sapiens) (UniProt P10275); experiment: qHTS assay to identify small molecule agonists of the androgen receptor (AR) signaling pathway (AID 743036; active means well fitted activation curve with a large enough effect in the signal ratio in the repeat runs, with a control signal flat, not every such curve was filed as active; inconclusive means weak or mixed curves, or effect the other way; inactive means no such curve, though single readings can be large or run the other way; the % refers to the signal ratio)
How it was run: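 Agonist activity was scored by beta-lactamase reporter fluorescence in stably transfected HEK293 cells exposed to compounds for 16 h at 37C and 5% CO2. Substrate loading took 2 h at room temperature.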

[17] = molecular target: Androgen receptor (Homo sapiens) (UniProt P10275); experiment: qHTS assay to identify small molecule agonists of the androgen receptor (AR) signaling pathway using the MDA cell line (AID 743040; further: nearly all actives have a fitted effect of over 20% in size)
How it was run: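 Luciferase agonist assay: 16 h compound exposure at 37C without CO2 in MDA-kb2 AR-luc cells, whose MMTV promoter responds to both AR and GR. Luminescence measured after 30 min room-temperature incubation with ONE-Glo.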

[18] = molecular target: Androgen receptor (Homo sapiens) (UniProt P10275); experiment: qHTS assay to identify small molecule antagonists of the androgen receptor (AR) signaling pathway using the MDA cell line (AID 743042; further: nearly all actives have a fitted effect of over 55% in size)
How it was run: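 Antagonist mode: compounds plus R1881 agonist added to MDA-kb2 AR-luc cells, incubated 16 h at 37C. Luciferase reporter luminescence quantified, with multiplexed CellTiter-Fluor readout for cell viability.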

Measured: Potency

Chain of Androgen receptor (Homo sapiens) (P10275 whole entry, looked up): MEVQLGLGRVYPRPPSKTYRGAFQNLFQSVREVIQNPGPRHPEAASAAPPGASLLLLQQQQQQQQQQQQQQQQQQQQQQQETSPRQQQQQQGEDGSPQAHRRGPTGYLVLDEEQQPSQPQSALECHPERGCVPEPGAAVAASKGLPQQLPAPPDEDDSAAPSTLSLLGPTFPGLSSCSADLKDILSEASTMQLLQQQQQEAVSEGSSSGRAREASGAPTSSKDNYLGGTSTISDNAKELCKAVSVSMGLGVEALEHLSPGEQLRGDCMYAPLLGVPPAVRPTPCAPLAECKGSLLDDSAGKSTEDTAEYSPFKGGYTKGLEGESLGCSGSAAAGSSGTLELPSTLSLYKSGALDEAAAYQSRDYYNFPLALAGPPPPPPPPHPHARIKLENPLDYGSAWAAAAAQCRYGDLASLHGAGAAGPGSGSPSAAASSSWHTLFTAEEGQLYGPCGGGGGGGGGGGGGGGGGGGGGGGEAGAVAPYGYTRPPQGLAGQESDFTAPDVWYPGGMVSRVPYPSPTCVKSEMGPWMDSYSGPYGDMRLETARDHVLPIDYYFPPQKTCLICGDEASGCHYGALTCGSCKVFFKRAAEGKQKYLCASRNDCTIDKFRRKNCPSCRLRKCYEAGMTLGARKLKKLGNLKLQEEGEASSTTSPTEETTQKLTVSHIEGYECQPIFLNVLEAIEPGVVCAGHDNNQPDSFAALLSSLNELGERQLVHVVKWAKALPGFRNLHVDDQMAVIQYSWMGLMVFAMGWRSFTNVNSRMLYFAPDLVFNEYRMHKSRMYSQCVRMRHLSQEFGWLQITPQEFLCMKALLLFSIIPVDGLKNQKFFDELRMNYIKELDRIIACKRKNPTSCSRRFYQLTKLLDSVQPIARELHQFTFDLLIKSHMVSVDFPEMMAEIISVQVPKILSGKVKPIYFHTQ
Chain of Estrogen receptor (Homo sapiens) (P03372 whole entry, looked up): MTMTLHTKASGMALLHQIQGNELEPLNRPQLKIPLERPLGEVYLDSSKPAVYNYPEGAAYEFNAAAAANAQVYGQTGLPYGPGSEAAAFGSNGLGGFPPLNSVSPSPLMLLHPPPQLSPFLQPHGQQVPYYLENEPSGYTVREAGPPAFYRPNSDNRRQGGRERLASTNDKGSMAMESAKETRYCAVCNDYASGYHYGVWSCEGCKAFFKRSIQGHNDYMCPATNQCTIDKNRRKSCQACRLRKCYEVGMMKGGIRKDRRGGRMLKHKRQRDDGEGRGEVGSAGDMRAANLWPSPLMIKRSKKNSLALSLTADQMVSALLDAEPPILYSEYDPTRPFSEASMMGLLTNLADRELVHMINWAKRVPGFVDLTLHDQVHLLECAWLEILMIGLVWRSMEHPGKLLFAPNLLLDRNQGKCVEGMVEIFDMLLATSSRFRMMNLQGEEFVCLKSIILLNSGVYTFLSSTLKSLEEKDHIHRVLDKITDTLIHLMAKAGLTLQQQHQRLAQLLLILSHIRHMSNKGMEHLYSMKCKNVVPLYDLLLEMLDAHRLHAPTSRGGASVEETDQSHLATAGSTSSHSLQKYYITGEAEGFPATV
Chain of Aromatase (Homo sapiens) (P11511 whole entry, looked up): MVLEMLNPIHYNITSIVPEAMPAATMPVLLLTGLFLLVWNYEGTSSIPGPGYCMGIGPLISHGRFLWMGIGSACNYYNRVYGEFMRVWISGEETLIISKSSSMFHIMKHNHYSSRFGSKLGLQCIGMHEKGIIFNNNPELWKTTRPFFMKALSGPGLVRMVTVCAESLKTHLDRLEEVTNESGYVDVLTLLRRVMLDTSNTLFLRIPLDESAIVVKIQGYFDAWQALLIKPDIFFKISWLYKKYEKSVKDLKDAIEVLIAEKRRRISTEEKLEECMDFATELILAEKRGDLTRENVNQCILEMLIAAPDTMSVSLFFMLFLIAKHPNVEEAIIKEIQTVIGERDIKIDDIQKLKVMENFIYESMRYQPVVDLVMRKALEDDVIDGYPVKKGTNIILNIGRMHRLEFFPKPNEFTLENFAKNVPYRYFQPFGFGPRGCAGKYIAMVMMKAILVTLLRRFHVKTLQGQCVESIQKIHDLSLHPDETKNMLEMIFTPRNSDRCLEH

NC(CCC(=O)O)C(=O)O (configuration not stated)
not listed: [14] | [15] | [16] | [17] | [18]
inactive: all other assays above

NC(=O)N1c2ccccc2CC(=O)c2ccccc21
active: [2] 5.96 µM | [6] 13.3 µM | [14] 11.9 µM
inactive: [1] | [4] | [5] | [7] | [9] | [13]

CN1CCC(=C2c3ccccc3CCc3cccnc32)CC1
active: [14] 23.7 µM
not listed: [6] | [15] | [16] | [17] | [18]
inactive: all other assays above

c1ccc(CCc2ccccc2)cc1
not listed: [8] | [10] | [11] | [12] | [15] | [16] | [17] | [18]
inactive: all other assays above

CC(=O)N[C@H]1[C@H]([C@H](O)[C@H](O)CO)OC(C(=O)O)=C[C@@H]1N=C(N)N
not listed: [3] | [9]
inactive: all other assays above

C[N+]1(CC2COC(c3ccccc3)(c3ccccc3)O2)CCCCC1 (configuration not stated)
inactive: [1] | [4] | [5] | [6] | [14] | [7] | [9] | [13] | Aromatase (Homo sapiens)
active: [2] 29.8 µM | [3] 26.6 µM

C=CCCCCCCCCC(=O)OCC
not listed: [9] | [12] | [15] | [16] | [17] | [18]
inactive: all other assays above

CC[N+](C)(CC)CCOC(=O)C1c2ccccc2Oc2ccccc21
not listed: [8] | [10] | [11] | [12] | [15] | [16] | [17] | [18]
inactive: all other assays above

CC[N+](CC)(CC(=O)Nc1c(C)cccc1C)Cc1ccccc1 (tested in a mixture with another compound)
inactive: [1] | [3] | [4] | [5] | [6] | [9] | [13] | Aromatase (Homo sapiens)
active: [2] 16 µM

C[C@H]1[C@H](NC(=O)/C(=N/OC(C)(C)C(=O)O)c2csc(N)n2)C(=O)N1S(=O)(=O)O (stereo in doubt)
inactive: [1] | [2] | [3] | [4] | [5] | [9] | [13] | Aromatase (Homo sapiens)

CC[C@H]1OC(=O)[C@H](C)[C@@H](O[C@H]2C[C@@](C)(OC)[C@@H](O)[C@H](C)O2)[C@H](C)[C@@H](O[C@@H]2O[C@H](C)C[C@H](N(C)C)[C@H]2O)[C@](C)(OC)C[C@@H](C)C(=O)[C@H](C)[C@@H](O)[C@]1(C)O
not listed: [12] | [13] | [15] | [16] | [17] | [18]
inactive: all other assays above

CCCCc1nc(Cl)c(CO)n1Cc1ccc(-c2ccccc2-c2nn[nH]n2)cc1
inactive: [1] | [2] | [3] | [5] | [9] | [13] | Aromatase (Homo sapiens)

O=C1CCCCCCCCCCCCCCO1
not listed: [8] | [10] | [11] | [12] | [15] | [16] | [17] | [18]
inactive: all other assays above

CC(C)(C)OC(=O)c1cccc(N)c1
active: [10] 56.4 µM [inconclusive] | [11] 31.4 µM
not listed: [12] | [15] | [16] | [17] | [18]
inactive: all other assays above

COc1ccnc(CS(=O)c2nc3cc(OC(F)F)ccc3[nH]2)c1OC (configuration not stated)
not listed: [8] | [15] | [16] | [17] | [18]
inactive: all other assays above

CCCCOCCOC(=O)CCCCCCCCC(=O)OCCOCCCC
not listed: [8] | [10] | [11] | [12] | [15] | [16] | [17] | [18]
inactive: all other assays above

N[C@H](C(=O)O)[C@@H](O)c1ccc(O)c(O)c1
active: [2] 16.8 µM | [3] 21.1 µM
not listed: [6] | [12] | [14] | [15] | [16] | [17] | [18]
inactive: all other assays above

CCOC(=O)C1=NOC(c2ccccc2)(c2ccccc2)C1
active: [2] 68.6 µM
not listed: [3] | [15] | [16] | [17] | [18]
inactive: all other assays above

CCCc1ncc(C[n+]2ccccc2C)c(N)n1
not listed: [8] | [10] | [11] | [12] | [15] | [16] | [17] | [18]
inactive: all other assays above

CCCCOC(=O)CCC(C)=O
active: [2] 68.6 µM
not listed: [3] | [15] | [16] | [17] | [18]
inactive: all other assays above

CC(C)(CCC(=O)O)C(=O)O
not listed: [12] | [15] | [16] | [17] | [18]
inactive: all other assays above
